According to ChEMBL document CHEMBL5308504, “Tm Shift (DSF) assay results for EUbOPEN Chemogenomics Library” (2023):

Each compound was assayed against Tyrosine-protein kinase ABL1 (Homo sapiens) (UniProt P00519). Details: Compound concentration 20.0 uM, Protein concentration 2.0 uM, Result type QC Liability.
Tyrosine-protein kinase ABL1 (Homo sapiens), sequence (P00519 whole entry): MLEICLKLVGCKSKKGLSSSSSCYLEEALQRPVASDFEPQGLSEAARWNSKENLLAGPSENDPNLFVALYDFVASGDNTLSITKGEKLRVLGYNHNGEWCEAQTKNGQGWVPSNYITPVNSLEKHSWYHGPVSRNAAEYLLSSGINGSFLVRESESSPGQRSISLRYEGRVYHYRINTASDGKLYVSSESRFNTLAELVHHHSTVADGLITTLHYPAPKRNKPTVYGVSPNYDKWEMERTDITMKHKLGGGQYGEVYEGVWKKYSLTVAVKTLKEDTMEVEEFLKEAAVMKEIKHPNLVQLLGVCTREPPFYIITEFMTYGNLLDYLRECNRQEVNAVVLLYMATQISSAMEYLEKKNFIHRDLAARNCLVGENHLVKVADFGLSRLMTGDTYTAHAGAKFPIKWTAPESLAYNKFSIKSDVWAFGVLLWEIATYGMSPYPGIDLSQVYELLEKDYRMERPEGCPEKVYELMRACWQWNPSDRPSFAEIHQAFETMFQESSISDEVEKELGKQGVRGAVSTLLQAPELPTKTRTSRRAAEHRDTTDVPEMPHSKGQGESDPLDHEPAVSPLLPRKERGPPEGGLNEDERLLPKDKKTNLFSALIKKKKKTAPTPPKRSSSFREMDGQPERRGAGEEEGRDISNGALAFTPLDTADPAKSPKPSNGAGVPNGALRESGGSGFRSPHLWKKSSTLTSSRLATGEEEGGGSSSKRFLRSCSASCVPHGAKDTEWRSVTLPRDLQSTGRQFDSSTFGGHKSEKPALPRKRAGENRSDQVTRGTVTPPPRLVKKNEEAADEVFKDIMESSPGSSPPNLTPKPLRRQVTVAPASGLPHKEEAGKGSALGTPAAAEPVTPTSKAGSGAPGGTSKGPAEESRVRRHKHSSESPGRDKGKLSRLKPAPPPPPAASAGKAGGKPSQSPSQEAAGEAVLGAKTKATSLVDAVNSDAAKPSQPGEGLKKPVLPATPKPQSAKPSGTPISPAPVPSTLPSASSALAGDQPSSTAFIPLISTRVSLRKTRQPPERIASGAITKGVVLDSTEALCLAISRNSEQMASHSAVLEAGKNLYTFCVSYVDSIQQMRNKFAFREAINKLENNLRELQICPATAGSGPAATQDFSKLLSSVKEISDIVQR
`O=C1Nc2ccc(I)cc2/C1=C/c1cc(Br)c(O)c(Br)c1` was tested, and the ΔTm was 2.98 °C.
Work on `Cc1cc2ncnn2cc1Nc1ncc2c(n1)n(C1CCOCC1)c(=O)n2C` yielded a ΔTm of -0.11 °C.
Work on `CNc1oc(-c2cccc3ccccc23)nc1C#N` yielded a ΔTm of 0.54 °C.
Work on `COc1ccc(CSc2nnc(-c3ccc4ncsc4c3)o2)cc1C(F)(F)F` yielded a ΔTm of -6.63 °C.
`CC(C)C(=O)N1CCC(c2cn(C)c3ncc(NC(=O)c4cccc(C#N)c4)c(C(F)(F)F)c23)CC1` gave a ΔTm of -0.05 °C.
`COCCN1CCN(CCn2ccc(Nc3ncc4c(n3)-c3c(nn(C)c3-c3ccccc3)C[C@H]4C)n2)CC1` was tested, and the ΔTm was 2.08 °C.
For `N#C/C(=C\c1ccc(O)c(O)c1)C(=O)OCCc1cccs1`, the ΔTm was 2.18 °C.
With `CC(=O)N(CCN(C)C)c1ccc(N/C(=C2\C(=O)Nc3cc(Cl)ccc32)c2ccccc2)cn1` the ΔTm was 8.38 °C.
For `Cc1nc(-c2ccc(C(F)(F)F)cc2)sc1C(=O)NCc1ccc(OC(C)(C)C(=O)O)cc1`, the ΔTm was 0.61 °C.
Work on `CC(C)N(CCCCOCC(=O)O)c1cnc(-c2ccccc2)c(-c2ccccc2)n1` yielded a ΔTm of 0.75 °C.
`FC(F)c1cncc(-c2ccc3ncc4nnc(C5=CCCOCC5)n4c3c2)c1` was tested, and the ΔTm was 0.89 °C.
`CC(C)c1cnc(NC(=O)Cc2ccccc2)s1` gave a ΔTm of 1.04 °C.
`CCCCOc1c(C(=O)c2c(F)cc(C)cc2F)c[nH]c2nncc1-2` was tested, and the ΔTm was 0.35 °C.
For `CCN1C(=O)c2cc(C)ccc2N(C)c2ncccc21`, the ΔTm was -0.36 °C.
`CCOCCn1cc(C(=O)Nc2ccc(-n3nc(-c4cccnc4)cc3C(F)(F)F)cn2)ccc1=O` gave a ΔTm of 0.3 °C.
For `CC#CCC(C)[C@H](O)/C=C/[C@@H]1[C@H]2C/C(=C/CCCC(=O)O)C[C@H]2C[C@H]1O` (stereo partly specified), the ΔTm was -0.29 °C.
